Experimental data as given in PubChem BioAssay.
Several values for one entry are separate records, joined by “and”; a condition that tells them apart may be missing. Identical values can stand only once. For some assays here: Entries with a potency or affinity are not part of this list. Some compounds were tested as several samples or in several runs, with calls that do not always agree. Activity calls are given as the source filed them. Unless noted, no rule for the calls is given here.

Tests used:
[1] = antimalarial activity against Dd2 strain (AID 2302;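 active = growth inhibition above 50% at the single 2 µM test dose, taken to imply half-maximal potency below 2 µM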;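 also: 0% = DMSO untreated growth and 100% = chloroquine plus artemisinin killed control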); settings: P. falciparum Dd2 in RBCs, LDH growth readout, 72 h; at 2 µM; stronger effect = higher value
[2] = human hepatoma cell viability loss – ATP luminescence, cytotoxicity control for P. falciparum antimalarial project, primary screen (AID 2303;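 active = inhibition above 50%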;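 also: 0% = DMSO wells and 100% = digitonin-killed cells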); settings: HepG2 viability, 24-48 h, at 10 µM, stronger effect = higher value
[3] = target: L-lactate dehydrogenase (Plasmodium falciparum (isolate CDC / Honduras)) (UniProt Q27743); assay: PfLDH activity inhibition – cell lysate, 3D7 strain, counter-screen for P. falciparum growth inhibition project (AID 2304);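 also: 0% = vehicle and 100% = reference inhibitor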; settings: P. falciparum 3D7 crude extract, LDH APAD/NBT absorbance; at 2 µM; stronger effect = higher value
[4] = inhibition of 3D7 malaria parasite growth – strain 3D7 (AID 2306);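 also: 0% = DMSO wells and 100% = chloroquine plus artemisinin control wells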; settings: P. falciparum 3D7 erythrocytic growth, LDH absorbance, 72 h; at 2 µM; stronger effect = higher value
[5] = target: Calcium-dependent protein kinase 1 (Plasmodium falciparum (isolate 3D7)) (UniProt P62344); assay: PfCDPK1 kinase inhibitors, biochemical, TCAMS library (AID 1159585; cut-off not given, nearly all actives have IC50 up to about 0.98 µM;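 also: inhibitors leave more ATP so luminescence rises with inhibition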); settings: recombinant PfCDPK1, Kinase-Glo ATP depletion luminescence
[6] = target: Plasmodium falciparum protein kinase 6 (PK6, PF3D7_1337100) (UniProt Q8IDW1); assay: PfPK6 kinase inhibitors, biochemical, TCAMS library (AID 1159586); settings: recombinant PfPK6, Kinase-Glo ATP depletion luminescence
[7] = target: Protein kinase 7 (PK7), Plasmodium falciparum 3D7 (PF3D7_0213400) (UniProt Q7YTF7); assay: inhibition of Plasmodium PK7 catalytic activity – biochemical, TCAMS antimalarial set, Kinase-Glo luminescence (AID 1159587); settings: recombinant PfPK7, Kinase-Glo ATP depletion luminescence
[8] = target: Calcium-dependent protein kinase 4 (Plasmodium falciparum (isolate 3D7)) (UniProt Q8IBS5); assay: PfCDPK4 kinase inhibitors, biochemical, TCAMS library (AID 1159588; cut-off not given, nearly all actives have IC50 up to about 0.91 µM); settings: recombinant PfCDPK4, Kinase-Glo ATP depletion luminescence
Calcium-dependent protein kinase 4 (Plasmodium falciparum (isolate 3D7)), sequence (Q8IBS5 whole entry, looked up): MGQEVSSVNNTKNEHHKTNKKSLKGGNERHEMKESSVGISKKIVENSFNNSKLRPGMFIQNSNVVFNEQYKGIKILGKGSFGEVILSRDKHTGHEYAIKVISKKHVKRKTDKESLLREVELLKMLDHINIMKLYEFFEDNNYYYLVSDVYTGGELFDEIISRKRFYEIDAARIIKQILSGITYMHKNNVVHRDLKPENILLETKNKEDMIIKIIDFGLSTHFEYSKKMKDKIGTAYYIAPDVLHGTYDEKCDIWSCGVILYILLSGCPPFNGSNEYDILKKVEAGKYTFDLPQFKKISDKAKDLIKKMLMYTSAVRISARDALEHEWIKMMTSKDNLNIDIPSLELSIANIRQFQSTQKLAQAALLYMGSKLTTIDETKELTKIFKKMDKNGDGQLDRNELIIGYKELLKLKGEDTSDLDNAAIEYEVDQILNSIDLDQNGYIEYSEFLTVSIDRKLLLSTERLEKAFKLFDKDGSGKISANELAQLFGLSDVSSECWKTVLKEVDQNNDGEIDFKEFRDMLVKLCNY

Plasmodium falciparum protein kinase 6 (PK6, PF3D7_1337100), sequence (Q8IDW1 1-305): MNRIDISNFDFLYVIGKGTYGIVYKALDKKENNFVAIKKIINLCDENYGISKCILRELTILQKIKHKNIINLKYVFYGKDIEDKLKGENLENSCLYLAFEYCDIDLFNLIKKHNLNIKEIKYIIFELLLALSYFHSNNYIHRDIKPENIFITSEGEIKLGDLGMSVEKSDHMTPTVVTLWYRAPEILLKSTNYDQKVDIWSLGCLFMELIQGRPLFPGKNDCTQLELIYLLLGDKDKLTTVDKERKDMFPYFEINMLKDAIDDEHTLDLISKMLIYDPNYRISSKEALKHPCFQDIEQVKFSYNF
L-lactate dehydrogenase (Plasmodium falciparum (isolate CDC / Honduras)), sequence (Q27743 whole entry, looked up): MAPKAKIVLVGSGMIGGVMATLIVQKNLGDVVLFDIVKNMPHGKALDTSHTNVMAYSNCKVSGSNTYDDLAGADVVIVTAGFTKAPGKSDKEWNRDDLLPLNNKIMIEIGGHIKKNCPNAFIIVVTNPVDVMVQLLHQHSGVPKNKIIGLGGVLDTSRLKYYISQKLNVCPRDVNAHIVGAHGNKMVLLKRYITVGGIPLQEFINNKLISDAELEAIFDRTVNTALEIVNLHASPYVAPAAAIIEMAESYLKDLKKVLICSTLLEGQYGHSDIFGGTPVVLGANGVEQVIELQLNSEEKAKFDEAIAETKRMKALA
Calcium-dependent protein kinase 1 (Plasmodium falciparum (isolate 3D7)), sequence (P62344 whole entry, looked up): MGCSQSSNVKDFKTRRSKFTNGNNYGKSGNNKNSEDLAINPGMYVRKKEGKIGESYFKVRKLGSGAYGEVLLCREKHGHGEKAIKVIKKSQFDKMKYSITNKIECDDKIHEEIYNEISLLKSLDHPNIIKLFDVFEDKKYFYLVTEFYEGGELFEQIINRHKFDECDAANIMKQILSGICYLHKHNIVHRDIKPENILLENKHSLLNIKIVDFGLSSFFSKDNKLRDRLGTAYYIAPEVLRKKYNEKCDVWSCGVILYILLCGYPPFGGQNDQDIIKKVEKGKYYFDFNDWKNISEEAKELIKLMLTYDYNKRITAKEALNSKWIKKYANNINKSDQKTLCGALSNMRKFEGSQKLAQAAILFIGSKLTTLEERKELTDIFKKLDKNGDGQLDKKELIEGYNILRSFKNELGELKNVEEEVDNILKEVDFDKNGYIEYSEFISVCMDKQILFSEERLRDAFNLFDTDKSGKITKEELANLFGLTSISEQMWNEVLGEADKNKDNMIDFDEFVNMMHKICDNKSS
Protein kinase 7 (PK7), Plasmodium falciparum 3D7 (PF3D7_0213400), sequence (Q7YTF7 1-343): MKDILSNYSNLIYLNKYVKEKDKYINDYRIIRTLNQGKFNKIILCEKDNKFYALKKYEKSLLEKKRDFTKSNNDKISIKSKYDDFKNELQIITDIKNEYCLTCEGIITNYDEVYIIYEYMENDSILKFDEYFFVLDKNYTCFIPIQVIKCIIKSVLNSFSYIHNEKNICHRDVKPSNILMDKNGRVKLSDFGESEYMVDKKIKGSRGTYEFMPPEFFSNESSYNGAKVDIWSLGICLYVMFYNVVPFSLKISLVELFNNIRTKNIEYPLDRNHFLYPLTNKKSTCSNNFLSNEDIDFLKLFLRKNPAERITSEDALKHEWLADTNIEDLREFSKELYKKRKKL

CN(C)CCOc1cc(NC(=O)Nc2ccc(-c3ccncc3)c(C(F)(F)F)c2)ccc1Cl
inactive: inhibition [2] 36% | inhibition [3] 3% | outcome [5] | outcome [6] | outcome [7] | outcome [8]
active: growth inhibition [1] 79% | growth inhibition [4] 100%

CCNc1cc(C)nc(Nc2ccc(NS(=O)(=O)c3ccccc3)cc2)n1
inactive: inhibition [2] 41% | inhibition [3] -3% | outcome [5] | outcome [6] | outcome [7] | outcome [8]
active: growth inhibition [1] 54% | growth inhibition [4] 100%

COc1ccc(CNCc2ccccc2)cc1-c1ccc(S(=O)(=O)NCCN2CCCC2)cc1
active: growth inhibition [4] 96%
inactive: growth inhibition [1] 39% | inhibition [2] 38% | inhibition [3] -1% | outcome [5] | outcome [6] | outcome [7] | outcome [8]

O=C1c2cc(I)ccc2SC1c1ccccc1 (stereo not given)
inactive: inhibition [2] -7% | inhibition [3] -2% | outcome [5] | outcome [6] | outcome [7] | outcome [8]
active: growth inhibition [1] 98% | growth inhibition [4] 96%

CC1CN(Cc2cccc(-c3ccc(-c4nc5ccc(F)cc5[nH]4)cc3)c2)CC(C)O1 (stereo not given)
inactive: inhibition [2] 45% | inhibition [3] -3% | outcome [5] | outcome [6] | outcome [7] | outcome [8]
active: growth inhibition [1] 88% | growth inhibition [4] 87%

O=C(Nc1ccc2c(c1)CCN2C1CCN(Cc2cccc3cc[nH]c23)C1)c1ccco1 (stereo not given)
inactive: inhibition [2] -1% | inhibition [3] 2% | outcome [5] | outcome [6] | outcome [7] | outcome [8]
active: growth inhibition [1] 86% | growth inhibition [4] 88%

Cc1cc(N[C@@H](Cc2ccccc2)C(=O)NC2CCCC2)nc(NCCc2cccs2)n1
active: growth inhibition [4] 99%
inactive: growth inhibition [1] 14% | inhibition [2] -6% | inhibition [3] -2% | outcome [5] | outcome [6] | outcome [7] | outcome [8]

CCC1CN2CCc3c([nH]c4ccccc34)[C@@H]2C[C@@H]1CC1NCCc2cc(OC)c(OC)cc21 (stereo not given in full)
inactive: inhibition [2] 33% and 26% | inhibition [3] 3% and 1% | outcome [5] | outcome [6] | outcome [7] | outcome [8]
active: growth inhibition [1] 67% and 83% | growth inhibition [4] 100%

CS(=O)(=O)c1ccc2nc(NC(=O)c3csnn3)sc2c1
inactive: inhibition [2] 3% | inhibition [3] 0% | outcome [5] | outcome [6] | outcome [7] | outcome [8]
active: growth inhibition [1] 95% | growth inhibition [4] 90%

O=C(C=Cc1ccc(C(=O)Nc2ccc(C3=NCCN3)cc2)cc1)Nc1ccc(C2=NCCN2)cc1
inactive: inhibition [2] -7% | inhibition [3] 3% | outcome [5] | outcome [6] | outcome [7] | outcome [8]
active: growth inhibition [1] 101% | growth inhibition [4] 97%

CCc1nc2c(N)nc(N)nc2nc1-c1ccc(OC)cc1
active: growth inhibition [4] 86%
inactive: growth inhibition [1] -3% | inhibition [2] 44% | inhibition [3] 2% | outcome [5] | outcome [6] | outcome [7] | outcome [8]

CCCOc1cccc(C(=O)N[C@@H](Cc2ccccc2)[C@H](O)CNCc2cccc(OC)c2)c1
inactive: growth inhibition [1] 18% | inhibition [2] 14% | inhibition [3] -3% | outcome [5] | outcome [6] | outcome [7] | outcome [8]
active: growth inhibition [4] 102%

COc1ccc(NC(=O)C2c3ccccc3C(=O)N(CC(C)C)C2c2cccs2)cc1OC (stereo not given)
inactive: inhibition [2] 6% | inhibition [3] 3% | outcome [5] | outcome [6] | outcome [7] | outcome [8]
active: growth inhibition [1] 98% | growth inhibition [4] 100%

CC(=O)Nc1ccc(CN2Cc3ccc(NC(=O)Nc4ccc(Oc5ccccc5)cc4)cc3C2)s1
active: growth inhibition [4] 91%
inactive: growth inhibition [1] 25% | inhibition [2] 9% | inhibition [3] 6% | outcome [5] | outcome [6] | outcome [7] | outcome [8]

CC1(CCc2ccccc2)N=C(N)N=C(N)C1c1ccc(Cl)c(Cl)c1 (stereo not given)
active: growth inhibition [4] 98%
inactive: growth inhibition [1] 39% | inhibition [2] 19% | inhibition [3] -8% | outcome [5] | outcome [6] | outcome [7] | outcome [8]

O=c1cc(NCCCNCc2ccc(Cl)c(Cl)c2)[nH]c2cc(Cl)ccc12
active: growth inhibition [1] 51% | growth inhibition [4] 95%
inactive: inhibition [2] 1% | inhibition [3] 1% | outcome [5] | outcome [6] | outcome [7] | outcome [8]

O=C(NC1CCN(Cc2ccccc2)CC1)c1ccc(-c2nc3cc(F)c(F)cc3[nH]2)s1
inactive: inhibition [2] 6% | inhibition [3] 1% | outcome [5] | outcome [6] | outcome [7] | outcome [8]
active: growth inhibition [1] 97% | growth inhibition [4] 101%

COc1ccc(NC(=O)N2CCN(CCCCCNC(=O)/C=C/c3ccc(C(F)(F)F)cc3)CC2)cc1Cl
active: growth inhibition [4] 94%
inactive: growth inhibition [1] -5% | inhibition [2] 25% | inhibition [3] -2% | outcome [5] | outcome [6] | outcome [7] | outcome [8]

FC(F)(F)c1cccc(C=NNc2nc3ccccc3[nH]2)c1
active: growth inhibition [1] 99% | growth inhibition [4] 101%
inactive: inhibition [2] 1% | inhibition [3] 0% | outcome [5] | outcome [6] | outcome [7] | outcome [8]

Cc1cccc2[nH]c(-c3ccc(-c4cccc(CN5CCCC5CN)c4)s3)nc12 (stereo not given)
active: growth inhibition [4] 91%
inactive: growth inhibition [1] 45% | inhibition [2] 20% | inhibition [3] 5% | outcome [5] | outcome [6] | outcome [7] | outcome [8]

COc1cc(C(F)(F)F)c2cc(CNCCCNc3nc4ccccc4[nH]3)[nH]c2c1
active: inhibition [2] 60% | growth inhibition [4] 101%
inactive: growth inhibition [1] 0% | inhibition [3] -6% | outcome [5] | outcome [6] | outcome [7] | outcome [8]

CCCCCN1CCCC1CNS(=O)(=O)c1ccc(C(=O)Nc2cccc(C(F)(F)F)c2)cc1 (stereo not given)
active: growth inhibition [4] 95%
inactive: growth inhibition [1] -1% | inhibition [2] 16% | inhibition [3] -4% | outcome [5] | outcome [6] | outcome [7] | outcome [8]

O=c1cc(NCCCNCc2cc(Cl)cc(Cl)c2OCc2ccccc2)[nH]c2ccccc12
inactive: inhibition [2] -4% | inhibition [3] -2% | outcome [5] | outcome [6] | outcome [7] | outcome [8]
active: growth inhibition [1] 50% | growth inhibition [4] 91%

O=C(Nc1ccccc1O)c1ccc(Oc2cccc(C(=O)Nc3ccccc3O)c2)cc1
active: growth inhibition [1] 70% | growth inhibition [4] 97%
inactive: inhibition [2] 33% | inhibition [3] -1% | outcome [5] | outcome [6] | outcome [7] | outcome [8]

COc1cccc(-c2ccc3ccnc(N)c3c2)c1
inactive: inhibition [2] 40% | inhibition [3] 0% | outcome [5] | outcome [6] | outcome [7] | outcome [8]
active: growth inhibition [1] 93% | growth inhibition [4] 101%

Oc1ccc(Cl)cc1CN1CCCC(COC(c2ccc(F)cc2)c2ccc(F)cc2)C1 (stereo not given)
active: growth inhibition [1] 100% | growth inhibition [4] 98%
inactive: inhibition [2] 20% | inhibition [3] 3% | outcome [5] | outcome [6] | outcome [7] | outcome [8]

O=C(Nc1cccc(CN2CCCN(Cc3ccc(O)cc3)CC2)c1)c1cccc(Cl)c1
inactive: growth inhibition [1] 41% | inhibition [2] 10% | inhibition [3] 5% | outcome [5] | outcome [6] | outcome [7] | outcome [8]
active: growth inhibition [4] 96%

CCc1c(C)nc2nc(Cc3cccc(F)c3)nn2c1N1CCN(c2ccccn2)CC1
inactive: inhibition [2] -4% | inhibition [3] -1% | outcome [5] | outcome [6] | outcome [7] | outcome [8]
active: growth inhibition [1] 98% | growth inhibition [4] 100%

CCCCCCCc1ccc(-c2c(C)[nH]c(C)c(Cl)c2=O)cn1
active: growth inhibition [1] 96% | growth inhibition [4] 99%
inactive: inhibition [2] -4% | inhibition [3] -2% | outcome [5] | outcome [6] | outcome [7] | outcome [8]

O=C(NCCCCCN1CCC(c2c[nH]c3ccccc23)CC1)Nc1ccc(I)cc1
inactive: growth inhibition [1] -1% | inhibition [3] 2% | outcome [5] | outcome [6] | outcome [7] | outcome [8]
active: inhibition [2] 51% | growth inhibition [4] 100%

COc1ccc(-c2cc(C(=O)N[C@@H](CC3CCCCC3)C(=O)NCCN3CCCCC3)ccc2O)cc1
inactive: inhibition [2] 3% | inhibition [3] 0% | outcome [5] | outcome [6] | outcome [7] | outcome [8]
active: growth inhibition [1] 72% | growth inhibition [4] 98%

COc1ccc(Cn2c(SCc3ccc(C)cc3)nc3cc(OC)c(OC)cc3c2=N)cc1Cl
inactive: growth inhibition [1] 7% | inhibition [3] 5% | outcome [5] | outcome [6] | outcome [7] | outcome [8]
active: inhibition [2] 50% | growth inhibition [4] 92%

Cc1cc(NN=Cc2ccc(Cl)cc2)c2ccccc2n1
inactive: inhibition [2] 5% | inhibition [3] -3% | outcome [5] | outcome [6] | outcome [7] | outcome [8]
active: growth inhibition [1] 87% | growth inhibition [4] 100%

CC(C)(C)NC(=O)COC(=O)c1c2c(nc3ccccc13)C(=Cc1ccc3c(c1)OCO3)CCC2
inactive: inhibition [2] 7% | inhibition [3] -4% | outcome [5] | outcome [6] | outcome [7] | outcome [8]
active: growth inhibition [1] 82% | growth inhibition [4] 90%

O=C(/C=C/c1ccc(Cl)c(Cl)c1)NC1CCC(CN2CCC(c3c[nH]c4ccncc34)CC2)CC1 (stereo not given)
inactive: inhibition [2] 16% | inhibition [3] -1% | outcome [5] | outcome [6] | outcome [7] | outcome [8]
active: growth inhibition [1] 96% | growth inhibition [4] 100%

O=C(NC1CCCCC1)N(Cc1cccc(-c2ccc(CNC3CCCC3)cc2)c1)C1CCN(Cc2ccccc2)CC1
active: growth inhibition [1] 89% | growth inhibition [4] 98%
inactive: inhibition [2] 37% | inhibition [3] -2% | outcome [5] | outcome [6] | outcome [7] | outcome [8]

Oc1ccc(CCNc2nc(NCCCOc3ccccc3-c3ccc(F)cc3)nc(N3CCNCC3)n2)cc1
active: growth inhibition [4] 85%
inactive: growth inhibition [1] 8% | inhibition [2] 30% | inhibition [3] -1% | outcome [5] | outcome [6] | outcome [7] | outcome [8]

NC1=NC(c2ccccc2)(c2cccc(O)c2)C(=O)N1CCCc1ccccc1 (stereo not given)
38% (inactive) and 93% (active): growth inhibition [1]
active: growth inhibition [4] 85% and 98%
inactive: inhibition [2] -2% | inhibition [3] -2% and 4% | outcome [5] | outcome [6] | outcome [7] | outcome [8]

Cn1nccc1C(=O)NCCNCc1ccc(-c2ccc(-c3nc4ccc(C(F)(F)F)cc4[nH]3)cc2)cc1
active: growth inhibition [1] 99% | growth inhibition [4] 100%
inactive: inhibition [2] 35% | inhibition [3] -2% | outcome [5] | outcome [6] | outcome [7] | outcome [8]

O=C(/C=C/c1ccc(Cl)c(Cl)c1)NCCCCCN1CCC(NC(=O)Nc2cccc(C(F)(F)F)c2)CC1
inactive: growth inhibition [1] 11% | inhibition [3] 4% | outcome [5] | outcome [6] | outcome [7] | outcome [8]
active: inhibition [2] 61% | growth inhibition [4] 102%
